What was measured:
[1] = target: Mitogen-activated protein kinase kinase kinase kinase 4 (Homo sapiens) (UniProt O95819); settings: at 1 µM;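 also: reported figure is an averaged inhibition value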
[2] = target: Dual specificity mitogen-activated protein kinase kinase 1 (Homo sapiens) (UniProt Q02750); settings: at 0.1 µM
[3] = target: Dual specificity mitogen-activated protein kinase kinase 1 (Homo sapiens) (UniProt Q02750); settings: at 1 µM
[4] = target: Misshapen-like kinase 1 (Homo sapiens) (UniProt Q8N4C8); settings: at 0.1 µM
[5] = target: Misshapen-like kinase 1 (Homo sapiens) (UniProt Q8N4C8); settings: at 1 µM
[6] = target: T1, Serine/threonine-protein kinase 4 (Homo sapiens) (UniProt Q13043); settings: at 0.1 µM
T1 sequence (whole entry): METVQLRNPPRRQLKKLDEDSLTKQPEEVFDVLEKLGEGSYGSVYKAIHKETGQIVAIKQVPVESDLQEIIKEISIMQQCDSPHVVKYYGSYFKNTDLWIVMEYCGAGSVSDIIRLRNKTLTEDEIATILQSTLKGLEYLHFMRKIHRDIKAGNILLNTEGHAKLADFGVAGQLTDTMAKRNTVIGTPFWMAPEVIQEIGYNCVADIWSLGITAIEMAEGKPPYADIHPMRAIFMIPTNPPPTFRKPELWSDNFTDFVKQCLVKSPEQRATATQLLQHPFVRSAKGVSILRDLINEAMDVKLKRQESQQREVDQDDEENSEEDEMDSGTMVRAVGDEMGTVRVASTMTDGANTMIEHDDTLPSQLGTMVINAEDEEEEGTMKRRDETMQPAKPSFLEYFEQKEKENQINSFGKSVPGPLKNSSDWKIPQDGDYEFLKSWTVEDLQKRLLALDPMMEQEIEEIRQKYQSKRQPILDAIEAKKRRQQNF

[7] = target: T1, Serine/threonine-protein kinase 4 (Homo sapiens); settings: at 1 µM
[8] = target: T2, Serine/threonine-protein kinase 3 (Homo sapiens) (UniProt Q13188); settings: at 0.1 µM
T2 sequence (whole entry): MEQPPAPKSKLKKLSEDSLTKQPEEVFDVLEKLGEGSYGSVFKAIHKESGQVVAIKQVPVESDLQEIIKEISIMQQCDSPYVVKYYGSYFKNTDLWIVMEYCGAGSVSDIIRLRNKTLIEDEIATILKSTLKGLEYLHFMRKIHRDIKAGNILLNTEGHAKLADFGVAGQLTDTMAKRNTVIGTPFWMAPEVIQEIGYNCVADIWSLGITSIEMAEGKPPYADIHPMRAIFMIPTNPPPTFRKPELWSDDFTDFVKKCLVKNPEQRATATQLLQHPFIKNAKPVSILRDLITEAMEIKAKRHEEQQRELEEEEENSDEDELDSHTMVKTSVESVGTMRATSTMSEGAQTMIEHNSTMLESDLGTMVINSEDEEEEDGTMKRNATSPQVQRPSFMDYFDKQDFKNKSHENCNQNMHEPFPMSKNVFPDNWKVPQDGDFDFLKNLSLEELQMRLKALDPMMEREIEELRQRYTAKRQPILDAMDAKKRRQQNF

[9] = target: T2, Serine/threonine-protein kinase 3 (Homo sapiens); settings: at 1 µM
[10] = target: Serine/threonine-protein kinase 26 (Homo sapiens) (UniProt Q9P289); settings: at 0.1 µM
[11] = target: Serine/threonine-protein kinase 26 (Homo sapiens) (UniProt Q9P289); settings: at 1 µM
[12] = target: Serine/threonine-protein kinase PAK 1 (Homo sapiens) (UniProt Q13153); settings: at 0.1 µM
[13] = target: Serine/threonine-protein kinase PAK 1 (Homo sapiens) (UniProt Q13153); settings: at 1 µM
[14] = target: Serine/threonine-protein kinase PAK 2 (Homo sapiens) (UniProt Q13177); settings: at 0.1 µM
[15] = target: Serine/threonine-protein kinase PAK 2 (Homo sapiens) (UniProt Q13177); settings: at 1 µM
[16] = target: Serine/threonine-protein kinase PAK 3 (Homo sapiens) (UniProt O75914); settings: at 0.1 µM
[17] = target: Serine/threonine-protein kinase PAK 3 (Homo sapiens) (UniProt O75914); settings: at 1 µM
[18] = target: Serine/threonine-protein kinase PAK 5 (Homo sapiens) (UniProt Q9P286); settings: at 0.1 µM
[19] = target: Serine/threonine-protein kinase PAK 5 (Homo sapiens) (UniProt Q9P286); settings: at 1 µM
[20] = target: Serine/threonine-protein kinase PAK 6 (Homo sapiens) (UniProt Q9NQU5); settings: at 0.1 µM;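 also: mean PAK6 inhibition reported from the GSK PKIS screen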

Misshapen-like kinase 1 (Homo sapiens), sequence (Q8N4C8 whole entry, looked up): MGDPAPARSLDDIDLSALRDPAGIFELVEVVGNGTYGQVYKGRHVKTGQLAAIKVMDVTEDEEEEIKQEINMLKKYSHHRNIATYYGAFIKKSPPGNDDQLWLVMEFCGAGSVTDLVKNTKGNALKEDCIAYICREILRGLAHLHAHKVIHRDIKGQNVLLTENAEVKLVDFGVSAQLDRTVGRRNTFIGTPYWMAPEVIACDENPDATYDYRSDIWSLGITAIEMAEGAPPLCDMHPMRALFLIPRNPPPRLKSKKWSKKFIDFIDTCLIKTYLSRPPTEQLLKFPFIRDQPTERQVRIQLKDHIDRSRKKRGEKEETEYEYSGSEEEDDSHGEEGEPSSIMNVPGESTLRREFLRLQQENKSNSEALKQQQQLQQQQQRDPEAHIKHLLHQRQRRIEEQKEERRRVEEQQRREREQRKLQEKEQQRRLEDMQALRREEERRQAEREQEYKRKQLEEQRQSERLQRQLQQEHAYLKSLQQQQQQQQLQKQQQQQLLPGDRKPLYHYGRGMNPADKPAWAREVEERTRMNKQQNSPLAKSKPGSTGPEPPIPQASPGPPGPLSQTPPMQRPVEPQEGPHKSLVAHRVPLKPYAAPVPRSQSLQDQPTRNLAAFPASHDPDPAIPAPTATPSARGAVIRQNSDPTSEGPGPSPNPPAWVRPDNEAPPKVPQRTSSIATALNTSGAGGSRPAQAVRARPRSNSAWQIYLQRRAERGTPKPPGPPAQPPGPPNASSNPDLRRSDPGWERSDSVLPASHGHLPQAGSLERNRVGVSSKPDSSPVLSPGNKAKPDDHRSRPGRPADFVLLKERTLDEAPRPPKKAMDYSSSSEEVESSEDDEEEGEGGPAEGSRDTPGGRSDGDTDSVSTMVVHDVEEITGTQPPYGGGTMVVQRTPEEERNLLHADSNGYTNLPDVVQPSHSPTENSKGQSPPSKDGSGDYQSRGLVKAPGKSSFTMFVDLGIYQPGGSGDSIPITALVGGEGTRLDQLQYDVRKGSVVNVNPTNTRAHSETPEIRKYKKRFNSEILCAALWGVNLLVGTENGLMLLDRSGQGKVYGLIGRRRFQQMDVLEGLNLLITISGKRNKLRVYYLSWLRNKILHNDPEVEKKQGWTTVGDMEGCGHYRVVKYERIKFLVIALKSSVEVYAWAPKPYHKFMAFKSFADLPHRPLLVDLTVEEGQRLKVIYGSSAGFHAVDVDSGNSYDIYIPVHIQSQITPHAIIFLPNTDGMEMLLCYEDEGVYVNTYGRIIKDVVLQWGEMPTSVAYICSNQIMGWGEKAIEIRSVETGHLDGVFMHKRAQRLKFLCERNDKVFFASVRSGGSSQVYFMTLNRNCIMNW
Serine/threonine-protein kinase 26 (Homo sapiens), sequence (Q9P289 2-416 limits assumed): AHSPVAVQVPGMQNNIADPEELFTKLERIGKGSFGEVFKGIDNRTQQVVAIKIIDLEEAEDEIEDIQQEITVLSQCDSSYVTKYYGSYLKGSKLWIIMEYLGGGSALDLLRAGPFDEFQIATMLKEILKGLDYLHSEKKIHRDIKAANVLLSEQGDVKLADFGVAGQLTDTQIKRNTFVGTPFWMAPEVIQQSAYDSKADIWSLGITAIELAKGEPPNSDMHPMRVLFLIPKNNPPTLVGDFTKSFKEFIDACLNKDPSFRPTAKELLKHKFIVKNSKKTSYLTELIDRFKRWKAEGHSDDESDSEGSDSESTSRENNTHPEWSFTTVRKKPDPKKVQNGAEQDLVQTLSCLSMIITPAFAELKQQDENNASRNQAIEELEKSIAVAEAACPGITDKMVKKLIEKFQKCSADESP
Serine/threonine-protein kinase PAK 1 (Homo sapiens), sequence (Q13153 whole entry): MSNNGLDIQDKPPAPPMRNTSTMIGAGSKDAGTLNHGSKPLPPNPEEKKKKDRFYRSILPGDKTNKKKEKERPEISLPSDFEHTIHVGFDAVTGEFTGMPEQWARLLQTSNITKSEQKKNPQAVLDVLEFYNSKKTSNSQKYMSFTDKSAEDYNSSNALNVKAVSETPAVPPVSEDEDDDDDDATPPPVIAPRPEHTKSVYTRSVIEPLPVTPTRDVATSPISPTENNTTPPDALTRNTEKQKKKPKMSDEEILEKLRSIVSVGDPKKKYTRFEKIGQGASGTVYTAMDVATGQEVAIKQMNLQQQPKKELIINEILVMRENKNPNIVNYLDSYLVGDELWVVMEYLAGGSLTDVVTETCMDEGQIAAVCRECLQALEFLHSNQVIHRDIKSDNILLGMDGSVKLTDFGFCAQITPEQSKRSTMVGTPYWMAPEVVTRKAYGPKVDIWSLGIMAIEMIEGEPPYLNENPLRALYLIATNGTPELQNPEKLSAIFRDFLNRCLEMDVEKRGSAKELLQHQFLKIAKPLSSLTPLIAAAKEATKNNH
Mitogen-activated protein kinase kinase kinase kinase 4 (Homo sapiens), sequence (O95819 2-1239 limits assumed): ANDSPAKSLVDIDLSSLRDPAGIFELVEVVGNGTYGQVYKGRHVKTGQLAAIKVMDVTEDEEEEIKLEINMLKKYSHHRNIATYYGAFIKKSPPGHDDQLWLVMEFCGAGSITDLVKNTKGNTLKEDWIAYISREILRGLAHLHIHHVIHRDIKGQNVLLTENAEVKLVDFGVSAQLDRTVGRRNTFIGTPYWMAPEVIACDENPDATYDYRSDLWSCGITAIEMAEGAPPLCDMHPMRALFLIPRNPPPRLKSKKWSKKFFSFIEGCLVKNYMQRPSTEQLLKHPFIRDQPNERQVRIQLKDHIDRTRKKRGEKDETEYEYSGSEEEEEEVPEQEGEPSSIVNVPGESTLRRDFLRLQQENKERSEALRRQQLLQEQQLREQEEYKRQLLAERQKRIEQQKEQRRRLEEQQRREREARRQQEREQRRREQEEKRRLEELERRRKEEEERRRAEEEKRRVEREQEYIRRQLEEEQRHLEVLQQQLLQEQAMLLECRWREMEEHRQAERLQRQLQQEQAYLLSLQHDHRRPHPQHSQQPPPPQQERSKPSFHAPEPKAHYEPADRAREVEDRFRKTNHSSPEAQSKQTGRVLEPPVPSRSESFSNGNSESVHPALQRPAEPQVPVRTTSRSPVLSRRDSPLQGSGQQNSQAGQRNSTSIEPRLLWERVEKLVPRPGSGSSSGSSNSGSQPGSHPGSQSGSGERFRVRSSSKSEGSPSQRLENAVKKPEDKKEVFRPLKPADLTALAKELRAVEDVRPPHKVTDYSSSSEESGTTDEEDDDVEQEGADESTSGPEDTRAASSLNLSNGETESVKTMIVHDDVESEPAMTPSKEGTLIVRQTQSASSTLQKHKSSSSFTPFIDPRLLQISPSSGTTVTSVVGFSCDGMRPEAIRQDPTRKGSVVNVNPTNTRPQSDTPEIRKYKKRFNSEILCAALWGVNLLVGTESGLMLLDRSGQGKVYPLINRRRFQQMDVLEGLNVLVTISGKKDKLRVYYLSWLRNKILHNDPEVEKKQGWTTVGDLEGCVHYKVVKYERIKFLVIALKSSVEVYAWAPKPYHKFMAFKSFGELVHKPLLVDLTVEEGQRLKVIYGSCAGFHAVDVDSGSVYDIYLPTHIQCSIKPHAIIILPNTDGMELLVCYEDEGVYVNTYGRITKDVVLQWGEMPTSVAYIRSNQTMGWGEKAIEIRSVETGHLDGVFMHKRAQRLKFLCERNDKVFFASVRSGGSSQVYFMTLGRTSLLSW
Dual specificity mitogen-activated protein kinase kinase 1 (Homo sapiens), sequence (Q02750 whole entry): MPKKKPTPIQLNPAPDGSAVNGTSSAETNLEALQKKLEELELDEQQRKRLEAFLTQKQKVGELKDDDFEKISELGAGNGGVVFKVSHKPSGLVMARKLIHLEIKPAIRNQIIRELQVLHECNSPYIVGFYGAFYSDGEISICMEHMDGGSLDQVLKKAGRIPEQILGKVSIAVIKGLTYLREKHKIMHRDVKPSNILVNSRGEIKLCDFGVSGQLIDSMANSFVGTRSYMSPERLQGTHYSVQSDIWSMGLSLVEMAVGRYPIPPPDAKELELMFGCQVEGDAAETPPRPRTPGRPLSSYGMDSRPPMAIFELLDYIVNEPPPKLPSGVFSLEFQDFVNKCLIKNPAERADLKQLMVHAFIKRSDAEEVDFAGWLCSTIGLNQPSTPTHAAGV
Serine/threonine-protein kinase PAK 5 (Homo sapiens), sequence (Q9P286 whole entry, looked up): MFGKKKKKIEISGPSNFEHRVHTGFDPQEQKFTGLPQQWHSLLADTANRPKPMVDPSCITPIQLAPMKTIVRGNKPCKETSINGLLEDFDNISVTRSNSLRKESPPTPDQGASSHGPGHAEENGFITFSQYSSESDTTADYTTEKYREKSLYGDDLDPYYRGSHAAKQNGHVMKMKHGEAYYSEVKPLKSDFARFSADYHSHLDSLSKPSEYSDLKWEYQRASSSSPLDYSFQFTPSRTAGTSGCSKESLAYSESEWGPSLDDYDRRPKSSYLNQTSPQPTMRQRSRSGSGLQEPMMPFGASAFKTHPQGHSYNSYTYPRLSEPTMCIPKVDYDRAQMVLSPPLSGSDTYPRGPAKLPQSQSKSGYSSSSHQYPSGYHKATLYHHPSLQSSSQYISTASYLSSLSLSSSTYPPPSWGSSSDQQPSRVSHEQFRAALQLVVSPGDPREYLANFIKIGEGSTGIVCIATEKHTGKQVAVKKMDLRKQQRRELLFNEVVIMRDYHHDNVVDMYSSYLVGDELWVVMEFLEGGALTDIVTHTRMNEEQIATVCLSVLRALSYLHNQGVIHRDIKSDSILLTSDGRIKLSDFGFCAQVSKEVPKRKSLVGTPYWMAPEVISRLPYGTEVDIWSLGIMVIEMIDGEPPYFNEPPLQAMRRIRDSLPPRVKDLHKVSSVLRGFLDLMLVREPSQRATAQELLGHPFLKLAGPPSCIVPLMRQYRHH

| SMILES | inhibition [1] [%] | inhibition [2] [%] | inhibition [3] [%] | inhibition [4] [%] | inhibition [5] [%] | inhibition [6] [%] | inhibition [7] [%] | inhibition [8] [%] | inhibition [9] [%] | inhibition [10] [%] | inhibition [11] [%] | inhibition [12] [%] | inhibition [13] [%] | inhibition [14] [%] | inhibition [15] [%] | inhibition [16] [%] | inhibition [17] [%] | inhibition [18] [%] | inhibition [19] [%] | inhibition [20] [%] |
| --- | --- | --- | --- | --- | --- | --- | --- | --- | --- | --- | --- | --- | --- | --- | --- | --- | --- | --- | --- | --- |
| COc1cc2ncn(-c3cc(OCc4ccccc4C(F)(F)F)c(C(C)=O)s3)c2cc1OC | 8.16 | 3.88 | 3.7 | 5 | 8.55 | 3.51 | 3.86 | 3.42 | 7.42 | -0.47 | -1.77 | 5.43 | 4.68 | 0.85 | 1.29 | 4.94 | 2.41 | -1.43 | 0.17 | -1.14 |
| Cc1ccc(NC(=O)c2ccoc2)cc1-c1ccc(C(=O)NCC2CC2)cc1 | 1.38 | 2.89 | 2.27 | 2.91 | 1.4 | 4.29 | 2.08 | 4.78 | 4.5 | -1.09 | -2.75 | 3.52 | 4.54 | 0.23 | -1.68 | 2.22 | 1.14 | -1.43 | 2.58 | -5.33 |
| C[C@@H](Oc1cc(-n2cnc3ccc(OC4CCN(C)CC4)cc32)sc1C(N)=O)c1ccccc1Cl | 7.81 | 1.83 | 2.54 | 6.26 | 5.92 | 4.68 | 19.5 | 6.85 | 13.4 | -3.27 |  | 5.45 | 7.26 | 1.74 | 2.5 | 5.07 | 10.3 | 4.34 | 5.61 |  |
| Cc1ccc(C(=O)NC2CCC2)cc1-c1ccc(C(=O)NCC2CC2)cc1 | 3.8 | 2.81 | 2.71 | 5.5 | 4.67 | 3.29 | 1.77 | 1.04 | 1.53 | -3.48 | -4.44 | 6.1 | 8.35 | 2.22 | 2.3 | 3.41 | 3.03 | -0.72 | -2.79 | 3.05 |
| O=C(Nc1n[nH]c2cc(-c3cc(F)ccc3F)ccc12)C1CC1 | 58.7 | 4.62 | 4.19 | 11.6 | 45.7 | 1.85 | 4.03 | 2.46 | 3.81 | -1.29 | -1.14 | 5.03 | 5.57 | 0.42 | 2.22 | 2.86 | 2.97 | 3.42 | -2.05 | 2.84 |
| COc1cccc(-n2cnc3c(N/N=C/c4ccncc4)ncnc32)c1 | 16.9 | -0.13 | -0.71 | 2.27 | 16.9 | 3.6 | 7.14 | 4.46 | 7.42 | 0.98 | -2.88 | 2.37 | 1.58 | -1.03 | -0.99 | -1.14 | 0.31 | 6.09 | 10.8 | 5.99 |
| NC(=O)Cc1ccccc1Oc1nccc(-c2c(-c3ccc(F)cc3)ncn2C2CCNCC2)n1 | 6.68 | 2.01 | 2.53 | 4.37 | 6.95 | 1.4 | 3.79 | 2.69 | 4.24 | -0.95 | -1.77 | 4.71 | 7.55 | 1.39 | 1.36 | 0.09 | 3.36 | -1.8 | -2.81 | 1.97 |
| CCc1nccc2c1nc(-c1nonc1N)n2CC | 6.31 | 1.12 | 1.54 | 3.5 | 3.84 | -1.14 | -0.39 |  |  | -1.4 | -1.83 | 3.29 | 3.71 | 0.74 | 1.13 | 0.51 | 1.09 |  |  | 3.51 |
| NC(=O)c1ccc(Oc2nccc(-c3c(-c4ccc(F)cc4)ncn3C3CCNCC3)n2)cc1 | 3.93 | 4.51 | 4.62 | 6.11 | 6.81 | 4.07 | 4.99 | 8.2 | 7.98 | -1.23 | 2.28 | 10 | 11 | 2.27 | 2.2 | 6.67 | 9.21 | 4.23 | 0.82 | -4.02 |
| O=C(Nc1n[nH]c2nc(-c3ccc(O)cc3)c(Br)cc12)C1CC1 | 75.2 | 7.68 | 8.1 | 26.4 | 67.7 | 5.36 | 10.2 | 6.31 | 10.6 | 4.96 | 35 | 7.71 | 8.21 | 2.36 | 3.87 |  | 6.07 | 1.12 | 8.52 | -0.4 |
| O=C(Nc1n[nH]c2cc(-c3ccccc3)ccc12)C1CC1 | 74.2 | 4.67 | 3.62 | 21.4 | 64.5 | 4.78 | 6.38 | 5.18 | 6.35 | -2.61 | -4.03 | 7.59 | 7.76 | 1.44 | 2.41 | 5.22 | 6.01 | 0.11 | -0.04 | 5.51 |
| NC(=O)c1cc(-c2ccc(F)cc2)cc(-c2ccncc2)c1N | 9.21 | 5.61 | 3.83 | 4.49 | 10 | 3.76 | 5.59 | 4.31 | 5.48 | -2.72 | -1.28 | 5.31 | 6.13 | 0.6 | 1.36 | 4.12 | 4.25 | -1.26 | 1.21 | -6.76 |
| O=C1Nc2ccccc2/C1=C/Nc1ccc(-n2cncn2)cc1 | 65.8 | 6.13 | 6.15 | 15.3 | 56.5 | 14.9 | 54.4 | 9.7 | 35.7 | -0.63 | 5.15 | 6.65 | 8.31 | 1.82 | 2.17 | 5.31 | 5.49 |  | -2.52 | -0.09 |
| COc1cc(Nc2ncc3c(C)nc(-c4cccc(C(F)(F)F)c4)n3n2)cc(OC)c1OC | 34 | 4.45 | 10.7 | 10.5 | 29.2 | 7.12 | 17.8 | 6.69 | 13.2 | 0.97 | 5.84 | 6.01 | 8.56 | 1.46 | 2.81 | 3.31 | 7.5 | 5.75 | 15.9 | -0.28 |

Source: ChEMBL document CHEMBL1961873, “Compounds: GSK PKIS; Assays: Nanosyn kinase panel” (2012)
